Laboratory results taken from PubChem BioAssay (Tox21).
Results filed as inconclusive are left out. Activity calls are given as the source filed them. Unless noted, calls follow the shape of the dose curve; as a rule, active = well fitted curve in the direction sought with a large enough effect in the repeat runs; inconclusive = weak or mixed curves; inactive = no such curve, though single readings can be large; an effect the other way counts as inactive or inconclusive.

Tests used:
[1] = target: Retinoic acid receptor RXR-alpha (Homo sapiens) (UniProt P19793); assay: qHTS assay to identify small molecule agonists of the RXR signaling pathway (AID 1159527; calls by dose curve; also: nearly all actives have a fitted effect of over 35% in size)
Outline: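 Read-out: beta-lactamase FRET ratio (405 nm excitation, 460 and 530 nm emission) after 2 hr substrate loading at room temperature. Cells were RXR-alpha-UAS-bla HEK 293T treated with compounds for 16 hr in 2% charcoal-stripped FBS medium.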

[2] = qHTS assay to identify small molecule agonists of the RXR signaling pathway - cell viability counter screen (AID 1159529); also: series mostly up to about 77 µM; nearly all actives have a fitted effect of over 50% in size
Outline: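 HEK 293T RXRa-bla cells, 2% CS-FBS; 5 h settle; cpd 16 h 37 C, 5% CO2; CellTiter-Glo 30 min RT, luminescence. Tetraoctyl ammonium bromide as positive control.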

[3] = qHTS assay to identify small molecule antagonists of the retinoid acid receptor (RAR) signaling pathway - cell viability counter screen (AID 1159551); also: nearly all actives have a fitted effect of over 35% in size
Outline: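 Seed C3RL4 cells; next day add compound, then retinol to 1 uM final; incubate 6 h at 37 C; add CellTiter-Glo; read luminescence after 30 min at RT.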

[4] = qHTS assay to identify small molecule agonists of the retinoic acid receptor (RAR) signaling pathway (AID 1159553)
Outline: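 Activation of retinol signaling was monitored via a RARE luciferase reporter in C3RL4 cells. After 6 hr compound treatment at 37 C, detection reagent was added for 30 min at room temperature before luminescence reading.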

[5] = qHTS assay to identify small molecule antagonists of the estrogen related receptor (ERR) signaling pathway from Tox21 library - cell viability counter screen (AID 1224834); also: nearly all actives have a fitted effect of over 30% in size
Outline: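 CellTiter-Fluor fluorescence measured; ERR cells; 17.5 h compound incubation at 37 C; 30 min reagent step.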

[6] = target: Luciferin 4-monooxygenase (Photinus pyralis) (UniProt P08659); assay: qHTS assay to identify small molecule inhibitors of firefly luciferase (AID 1224835); also: series mostly up to about 120 µM; nearly all actives have a fitted effect of over 25% in size
Outline: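 Quantitative HTS format; KM concentrations of both substrates. Purified P. pyralis FLuc activity quantified from luminescence images.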

[7] = qHTS assay to identify small molecule agonists of the constitutive androstane receptor (CAR) signaling pathway - cell viability counter screen (AID 1224836); also: series mostly up to about 92 µM; nearly all actives have a fitted effect of over 45% in size
Outline: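 HepG2-CYP2B6-hCAR, 2500 cells/well, 4 h pre-incubation; cpd 15 conc + PK11195 0.75 uM final; 23 h, 37 C/5% CO2; CellTiter-Fluor, fluorescence.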

[8] = qHTS assay to identify small molecule antagonists of the constitutive androstane receptor (CAR) signaling pathway - cell viability counter screen (AID 1224837); also: series mostly up to about 92 µM; nearly all actives have a fitted effect of over 45% in size
Outline: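 Using CellTiter-Fluor, viability is scored in HepG2 cells stably carrying hCAR and a 2.2kb CYP2B6 reporter after 23 hr compound exposure across 15 concentrations, with CITCO present at 50 nM.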

[9] = target: Nuclear receptor subfamily 1 group I member 3 (Homo sapiens) (UniProt Q14994); assay: qHTS assay to identify small molecule antagonists of the constitutive androstane receptor (CAR) signaling pathway (AID 1224838);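 also: HepG2 cells stably expressing hCAR with CYP2B6 luciferase reporter stimulated by CITCO; nearly all actives have a fitted effect of over 40% in size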
Outline: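 Reporter luminescence was quantified after 24 h exposure of hCAR/CYP2B6-2.2kb double-stable HepG2 cells to compounds at 15 concentrations in the presence of 50 nM CITCO final.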

[10] = target: Nuclear receptor subfamily 1 group I member 3 (Homo sapiens) (UniProt Q14994); assay: qHTS assay to identify small molecule agonists of the constitutive androstane receptor (CAR) signaling pathway (AID 1224839);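 also: HepG2 cells stably carrying human CAR and a CYP2B6 luciferase reporter; series mostly up to about 92 µM; nearly all actives have a fitted effect of over 15% in size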
Outline: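 HepG2-CYP2B6-hCAR cells, 2500/well, 4 h pre-incubation; compounds 15 conc.; PK11195 0.75 uM final; 24 h, 37 C/5% CO2; ONE-Glo luciferase read.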

[11] = qHTS assay to identify small molecule antagonists of the estrogen related receptor signaling pathway with the pleiotropic PPARgamma coactivator (PGC) from Tox21 10K library - cell viability counter screen (AID 1224840; active = well fitted cell-killing curve with a large enough effect in the repeat runs, not every such curve was filed as active; also: nearly all actives have a fitted effect of over 40% in size)
Outline: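 Here the PGC/ERR cells serve as a cytotoxicity control: they are exposed to compounds for 17.5 hours at 37 C, and live-cell signal is quantified using CellTiter-Fluor fluorescence.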

[12] = target: Thyrotropin receptor (Homo sapiens) (UniProt P16473); assay: qHTS assay to identify small molecule agonists of the thyroid stimulating hormone receptor (TSHR) signaling pathway (AID 1224843; calls by dose curve; also: nearly all actives have a fitted effect of over 45% in size)
Outline: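 Cell line HEK293 with TSHR; density 800/well. Exposure 30 min RT. Readout HTRF cAMP (cAMP-d2/anti-cAMP-cryptate), 1 h RT before reading.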

[13] = qHTS assay to identify small molecule agonists of the hypoxia (HIF-1) signaling pathway - cell viability counter screen (AID 1224844; calls by dose curve; also: nearly all actives have a fitted effect of over 50% in size)
Outline: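 Multiplexed with the HRE beta-lactamase assay, this viability read used CellTiter-Glo luminescence (30 min, RT) on HRE-bla ME-180 cells treated 17 hrs with compounds in 0.5% dialyzed FBS medium.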

[14] = qHTS assay to identify small molecule agonists of H2AX (AID 1224845; active = well fitted activation curve with a large enough effect in the signal ratio in the repeat runs, not every such curve was filed as active; the % refers to the signal ratio)
Outline: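 Wild-type CHO-K1 cells plated overnight, then exposed 3 hr at 37C to compounds at 15 concentrations (0.76% DMSO). Lysed, then HTRF anti-pH2AX(S139)-cryptate/anti-H2AX-d2 detection after 24 hr at room temperature; emissions 665 and 620 nm.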

[15] = qHTS assay to identify small molecule agonists of the hypoxia (HIF-1) signaling pathway (AID 1224846; active = well fitted activation curve with a large enough effect in the signal ratio in the repeat runs, not every such curve was filed as active; the % refers to the signal ratio)
Outline: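 Hypoxia-pathway activation was scored as increased beta-lactamase from an HRE-controlled reporter in ME-180 cells; plated at 2,000 cells per well with 0.5% dialyzed FBS, they were exposed 17 hrs to compounds and then given CCF4-AM.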

[16] = qHTS assay to identify small molecule agonists of H2AX - cell viability counter screen (AID 1224847; calls by dose curve; also: top concentration of the series differs between compounds; nearly all actives have a fitted effect of over 30% in size)
Outline: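 Cells plated first: CHO-K1, 1000 per well in 10% FBS medium, incubated overnight at 37C. Then 15-point compound titration added (final DMSO 0.76%) for 3 hr. Finally CellTiter-Glo added and luminescence read.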

[17] = qHTS assay to identify small molecule antagonists of the retinoic acid receptor (RAR) signaling pathway (AID 1159552; also: nearly all actives have a fitted effect of over 50% in size)
Outline: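 Cells of the C3RL4 line were seeded, incubated overnight, then dosed with compounds in DMSO followed immediately by retinol (1 uM final). Six hours later luciferase detection reagent went in; signal was measured after 30 min at RT.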

[18] = qHTS assay to identify small molecule agonists of the estrogen related receptor signaling pathway with the pleiotropic PPARgamma coactivator (PGC) from Tox21 10K library (AID 1224842); also: nearly all actives have a fitted effect of over 15% in size
Outline: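 PGC/ERR reporter cells (NTP line) were seeded 2,000 per well, rested 6 h at 37 C/5% CO2, then pin-dosed with compounds in DMSO for 18 h at 37 C; luciferase read by One-Glo luminescence after 30 min at room temperature.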

[19] = qHTS assay to identify small molecule antagonists of the estrogen related receptor (ERR) signaling pathway from Tox21 library (AID 1224848); also: nearly all actives have a fitted effect of over 50% in size
Outline: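 Screening used an ERR reporter line supplied by NTP, exposed for 18 h at 37 C to library compounds delivered in DMSO. Signal was luciferase luminescence developed with ONE-Glo at room temperature for 30 min.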

Measured: Potency

Retinoic acid receptor RXR-alpha (Homo sapiens), sequence (P19793 whole entry, looked up): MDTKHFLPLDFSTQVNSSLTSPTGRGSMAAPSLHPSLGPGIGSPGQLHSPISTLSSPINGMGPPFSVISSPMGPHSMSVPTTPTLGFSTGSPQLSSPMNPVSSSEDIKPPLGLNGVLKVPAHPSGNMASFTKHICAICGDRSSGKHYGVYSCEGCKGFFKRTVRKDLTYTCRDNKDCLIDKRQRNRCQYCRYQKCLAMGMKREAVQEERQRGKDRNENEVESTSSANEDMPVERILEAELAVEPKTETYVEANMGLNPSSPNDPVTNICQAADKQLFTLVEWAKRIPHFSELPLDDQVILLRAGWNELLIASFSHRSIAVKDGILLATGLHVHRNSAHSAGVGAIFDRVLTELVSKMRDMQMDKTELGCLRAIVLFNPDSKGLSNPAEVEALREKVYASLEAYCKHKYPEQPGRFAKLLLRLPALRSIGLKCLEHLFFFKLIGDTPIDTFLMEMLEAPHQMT
Thyrotropin receptor (Homo sapiens), sequence (P16473 whole entry, looked up): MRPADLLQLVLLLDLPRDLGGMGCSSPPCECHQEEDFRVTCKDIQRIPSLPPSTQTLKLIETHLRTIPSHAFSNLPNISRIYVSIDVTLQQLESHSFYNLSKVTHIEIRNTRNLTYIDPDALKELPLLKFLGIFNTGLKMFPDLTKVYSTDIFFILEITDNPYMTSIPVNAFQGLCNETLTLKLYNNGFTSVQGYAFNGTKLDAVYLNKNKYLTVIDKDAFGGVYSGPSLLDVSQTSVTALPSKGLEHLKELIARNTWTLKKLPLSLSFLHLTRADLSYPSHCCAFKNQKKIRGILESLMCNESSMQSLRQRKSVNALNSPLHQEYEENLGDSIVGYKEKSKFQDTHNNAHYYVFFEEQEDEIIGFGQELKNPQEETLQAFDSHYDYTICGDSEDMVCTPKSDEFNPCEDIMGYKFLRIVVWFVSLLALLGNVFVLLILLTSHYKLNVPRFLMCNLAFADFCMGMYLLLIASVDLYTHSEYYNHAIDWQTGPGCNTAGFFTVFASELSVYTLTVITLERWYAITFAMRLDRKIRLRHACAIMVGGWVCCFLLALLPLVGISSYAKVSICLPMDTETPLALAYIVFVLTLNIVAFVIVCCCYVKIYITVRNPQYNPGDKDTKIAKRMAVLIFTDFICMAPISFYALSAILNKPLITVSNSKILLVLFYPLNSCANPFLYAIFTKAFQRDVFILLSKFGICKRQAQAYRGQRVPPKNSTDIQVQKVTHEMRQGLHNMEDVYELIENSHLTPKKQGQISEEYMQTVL
Nuclear receptor subfamily 1 group I member 3 (Homo sapiens), sequence (Q14994 whole entry, looked up): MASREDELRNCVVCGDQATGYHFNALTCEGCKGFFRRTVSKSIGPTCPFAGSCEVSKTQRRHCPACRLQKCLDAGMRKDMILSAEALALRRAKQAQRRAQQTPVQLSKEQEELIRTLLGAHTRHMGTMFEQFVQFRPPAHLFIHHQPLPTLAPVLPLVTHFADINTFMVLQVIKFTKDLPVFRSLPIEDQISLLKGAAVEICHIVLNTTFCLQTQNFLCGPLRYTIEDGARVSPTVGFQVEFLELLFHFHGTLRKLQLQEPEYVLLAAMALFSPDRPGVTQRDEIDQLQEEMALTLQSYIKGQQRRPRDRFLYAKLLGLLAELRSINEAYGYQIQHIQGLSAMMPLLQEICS
Luciferin 4-monooxygenase (Photinus pyralis), sequence (P08659 whole entry, looked up): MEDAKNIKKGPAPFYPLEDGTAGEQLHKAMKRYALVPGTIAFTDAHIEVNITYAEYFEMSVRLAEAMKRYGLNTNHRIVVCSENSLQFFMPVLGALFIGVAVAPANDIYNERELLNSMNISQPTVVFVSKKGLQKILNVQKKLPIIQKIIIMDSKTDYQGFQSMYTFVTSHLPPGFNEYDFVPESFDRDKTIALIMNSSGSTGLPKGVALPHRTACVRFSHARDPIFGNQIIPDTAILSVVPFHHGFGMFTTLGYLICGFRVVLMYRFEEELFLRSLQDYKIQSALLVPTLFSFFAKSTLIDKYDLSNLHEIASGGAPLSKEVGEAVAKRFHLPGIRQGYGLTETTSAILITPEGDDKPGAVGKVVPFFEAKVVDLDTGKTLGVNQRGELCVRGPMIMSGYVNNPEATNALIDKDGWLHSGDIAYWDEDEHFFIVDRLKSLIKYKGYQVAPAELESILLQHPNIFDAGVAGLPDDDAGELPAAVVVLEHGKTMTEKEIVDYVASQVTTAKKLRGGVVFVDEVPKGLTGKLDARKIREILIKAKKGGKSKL

CNCCS(=O)(=O)O
not listed: [17] | [18] | [19]
inactive: all other assays above

CC1=C(O)C(=O)C(C)O1 (stereo not given)
not listed: [8] | [11] | [12] | [13] | [18] | [19]
inactive: all other assays above

CCC(C)C(C)=O (stereo not given)
not listed: [17] | [18] | [19]
inactive: all other assays above

CC(=O)C1C(=O)C=C(C)OC1=O (stereo not given)
not listed: [17] | [18] | [19]
inactive: all other assays above

CCOC(=O)CC1(C)OCC(C)O1 (stereo not given)
not listed: [17] | [18] | [19]
inactive: all other assays above

COC(=O)CCCCC(CCSS/C(CCO)=C(\C)N(C=O)Cc1cnc(C)nc1N)SC(C)=O (stereo not given)
not listed: [17] | [18] | [19]
inactive: all other assays above

CCCCCCC1(C)CCC(=O)O1 (stereo not given)
not listed: [8] | [12] | [16] | [18] | [19]
inactive: all other assays above

CCC(=O)Oc1ccc2c(c1)CC[C@@H]1[C@@H]2CC[C@@]2(C)[C@H]1C[C@@H](OC(=O)CC)[C@@H]2OC(=O)CC
not listed: [17] | [18] | [19]
inactive: all other assays above

CO/N=C(/C(=O)N[C@@H]1C(=O)N2C(C(=O)[O-])=C(C[n+]3ccn4ncccc43)CS[C@H]12)c1nsc(N)n1
not listed: [17] | [18] | [19]
inactive: all other assays above

COC(=O)c1cc(Cl)cc(Cl)c1
not listed: [12] | [17] | [18] | [19]
inactive: all other assays above

CC(C)(CO)C(O)C(=O)NCCCO (stereo not given)
not listed: [12] | [15] | [17]
inactive: all other assays above

CC(O)CC(C)O (stereo not given)
not listed: [8] | [18] | [19]
inactive: all other assays above

NCC1(Cc2noc(=O)[nH]2)CCCCC1
not listed: [8] | [13] | [17] | [18] | [19]
inactive: all other assays above

Cc1ccccc1C(N)=O
not listed: [11] | [17] | [18] | [19]
inactive: all other assays above

CCCCOC(=O)[C@H](C)O
not listed: [8] | [11] | [13] | [18] | [19]
inactive: all other assays above

O=C(Cn1ccnc1[N+](=O)[O-])NCc1ccccc1
not listed: [17] | [18] | [19]
inactive: all other assays above
